# Screening results deposited in PubChem by The Scripps Research Institute Molecular Screening Center.
# ADAM17 inh: inhibits human ADAM17. 370,000 tested, 0.83% active. P78536. inhibition, % at 6.95 µM. recombinant ADAM17, EDANS/DABCYL FRET peptide cleavage;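 active means inhibition above the mean of compounds lying between control limits plus 3 SD, set per campaign, cut at about 8.5% in these data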
# Target sequence (P78536 215-824 limits assumed): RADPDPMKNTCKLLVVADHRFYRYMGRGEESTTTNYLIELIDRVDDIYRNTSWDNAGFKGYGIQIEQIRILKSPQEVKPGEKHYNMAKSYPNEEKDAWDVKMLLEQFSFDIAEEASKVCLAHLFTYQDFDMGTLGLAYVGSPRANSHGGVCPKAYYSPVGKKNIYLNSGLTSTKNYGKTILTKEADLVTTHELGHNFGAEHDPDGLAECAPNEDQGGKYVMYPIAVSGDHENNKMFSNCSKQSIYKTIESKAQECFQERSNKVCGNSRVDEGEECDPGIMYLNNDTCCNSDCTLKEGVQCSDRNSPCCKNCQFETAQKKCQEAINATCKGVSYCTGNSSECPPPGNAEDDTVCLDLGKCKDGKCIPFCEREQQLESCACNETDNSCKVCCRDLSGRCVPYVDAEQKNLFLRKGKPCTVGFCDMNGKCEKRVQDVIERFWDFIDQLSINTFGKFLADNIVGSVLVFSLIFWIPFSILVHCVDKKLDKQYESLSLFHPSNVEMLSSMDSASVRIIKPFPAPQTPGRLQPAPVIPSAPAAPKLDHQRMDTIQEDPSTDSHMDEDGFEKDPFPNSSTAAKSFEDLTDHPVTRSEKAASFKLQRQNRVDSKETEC
# ADAM10 inh: inhibitors of human ADAM10. recombinant ADAM10, EDANS/DABCYL FRET peptide cleavage, 3 h. AID 720582. 370,000 tested, 0.62% active. inhibition, % at 7 µM. O14672;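 active means inhibition above a per-campaign cutoff equal to the mean of compounds falling between control-based bounds plus 3 SD, cut at about 20% in these data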
# PLC-beta3 inh: inhibitors of human phospholipase C beta3. Q01970. Purified PLC-beta3, fluorogenic substrate, fluorescence. inhibition, % at 12.2 µM. 370,000 tested, 0.18% active. AID 720704
# KLK7 zymogen act: proKLK7 (human) activation, primary screen | 370,000 tested, 0.9% active | purified proKLK7, EDANS-DABCYL substrate fluorescence; 100% is mature enzyme control, 0% vehicle | activation, % at 7 µM;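 active means activation above the mean of all tested compounds plus 3 SD, computed per campaign excluding outliers beyond control limits, cut at about 13% in these data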
# PLCg1 inh: blocks human PLC-gamma1 enzyme activity. 370,000 tested, 0.84% active. P19174. AID 720700. inhibition, % at 12.2 µM. purified PLC-gamma1, fluorogenic substrate, fluorescence; in the data active means inhibition above about 9.5%
# PLCgamma1 ctr: inhibits human PLC-gamma1 in PLC-beta3 counter-screen; shares compounds with PLCg1 inh; purified PLC-gamma1, fluorogenic substrate, fluorescence; inhibition, % at 12.3 µM; 3,300 tested, 3.1% active; in the data active means inhibition above about 9.5%
# PLCb3 confirm: confirmation of human PLC-beta3 inhibitors | shares compounds with PLCg1 inh | inhibition, % at 12.3 µM | AID 743261 | 3,300 tested, 1% active | purified PLC-beta3, fluorogenic substrate fluorescence
# A number is an active result; i = inactive; nt = not tested or not shown. An excerpt weighted towards active compounds, which were near 2.9% of everything screened. Unless noted, no stated cut-off is given here; in the data, active means inhibition above about 11%; inactive means the rest.
SMILES,ADAM17 inh,ADAM10 inh,PLC-beta3 inh,KLK7 zymogen act,PLCg1 inh,PLCgamma1 ctr,PLCb3 confirm
CC1Cc2ccccc2N1S(=O)(=O)c1ccc2c(c1)n(C)c(=O)c(=O)n2C (stereo not drawn),i,i,i,i,9.6,i,i
C=CCN(CC#CCN(C)C(=O)c1cccn1C(=O)OC(C)(C)C)Cc1ccc(OC)cc1OC,i,i,i,i,i,nt,nt
O=C(c1ccccc1Cl)N1CCC(Oc2cccnc2)CC1,i,i,i,i,i,nt,nt
Clc1cc(Br)ccc1OCCOCCN1CCOCC1,i,i,14,i,13,i,i
COc1ccc(OC)c(S(=O)(=O)NC(=O)C2(C)CCN2C(=O)CC2CCCC2)c1 (stereo not drawn),i,i,i,i,10.7,i,i
O=C(NC1CCCCC1)N1CCCC(c2nc(-c3cccs3)no2)C1 (stereo not drawn),i,i,i,i,10,i,i
CC(=O)Nc1cccc(C(=O)OC(C)C(=O)NCc2ccc3c(c2)OCO3)c1 (stereo not drawn),i,i,i,i,9.9,i,i
COc1ccc(C(=O)NCC(=O)OC2CCCCC2=O)cc1 (stereo not drawn),i,i,14,i,i,i,i
CCN(CC)C(=O)Oc1ccc(Br)cc1C(=O)Nc1ccc(F)cc1F,i,i,i,i,9.7,i,i
CCC1CCCCN1C(=O)c1ccccc1OC1CCN(S(C)(=O)=O)CC1 (stereo not drawn),i,i,i,i,i,nt,nt
COc1cc(C(N)=O)ccc1OCc1ccccc1,i,i,11.0,i,i,i,i
O=C(Nc1ccc2c(c1)OCO2)c1cc(C2CCCCN2C(=O)c2ccccc2)on1 (stereo not drawn),i,i,i,i,i,nt,nt
O=C(NC12CC3CC(CC(C3)C1)C2)c1ccc(S(=O)(=O)N2CCOCC2)cc1,i,i,12,i,i,i,i
Cc1cnn(C(=S)NCCc2ccccc2)c1,i,i,i,i,i,nt,nt
O=C(CCn1c(=S)oc2ccccc21)Nc1cccc(F)c1,i,i,i,i,i,nt,nt
C=C(C)C(=O)Nc1cccc(C2=NOC3(C2)C[C@@H](C(N)=O)N(C(=O)c2cc([N+](=O)[O-])cc([N+](=O)[O-])c2C)C3)c1 (stereo partly drawn),i,i,i,i,10.0,i,i
CCOC(=O)C(C)c1c(C)[nH]c(=S)[nH]c1=O (stereo not drawn),i,i,i,i,11.0,i,i
COc1ccc(NC(=S)N(Cc2ccc(C(=O)O)cc2)Cc2ccc(OC)c(OC)c2)cc1,i,i,i,i,i,nt,nt
CC1(C)c2ccccc2-c2nc3ccccc3cc2C1O (stereo not drawn),i,i,i,i,10.8,i,i
Cc1cccc(NC2=CC(=O)CC(C)(C)C2)c1C,i,i,i,i,9.8,i,i
Nc1ncnc2c1ncn2[C@@H]1O[C@H](CCC(=O)NCc2ccccc2)[C@@H](O)[C@H]1O,i,i,i,i,i,nt,nt
O=C(NCCc1ccc(Cl)cc1)/C(=C/c1cccnc1)NC(=O)c1ccccc1,i,i,i,i,i,nt,nt
Cc1[nH]c2ccccc2c1C(=O)C(=O)N1CCN(c2ccccc2F)CC1,i,i,i,i,15,i,i
O=C(Cn1nc(-c2ccccc2)c2ccccc21)Oc1ccccc1,i,i,i,nt,13.4,i,i
O=C(NCC1CCCO1)c1nn2c(c1Cl)NC(c1ccc(F)cc1)CC2C(F)(F)F (stereo not drawn),i,i,i,i,i,nt,nt
SMILES,ADAM17 inh,ADAM10 inh,PLC-beta3 inh,KLK7 zymogen act,PLCg1 inh,PLCgamma1 ctr,PLCb3 confirm
CCOC(=O)CSc1nnc(Cn2c(=O)sc3ccccc32)n1-c1ccccc1C,i,i,11,i,i,9.5,i
CCCCNS(=O)(=O)c1ccc2nc(SCC(=O)c3ccc(C#N)cc3)[nH]c2c1,i,i,i,i,i,nt,nt
CCOc1ccc(C(=O)Nc2ccc3[nH]ncc3c2)cc1,i,i,i,i,12,i,i
Cc1cccc(NC(=O)C2CCCC2)c1,i,i,i,i,i,nt,nt
C[C@@H](NC(=O)c1nc[nH]c1C(=O)OCc1ccccc1)c1ccccc1,i,i,i,i,i,nt,nt
COCCCN1C(=O)[C@H](CC(=O)NCc2ccc(OC)c(OC)c2)[C@]2(C(=O)OC)CCCCC=C12,i,i,i,i,i,nt,nt
Cc1ccc2c(c1)CCCN2C(=O)c1cc2ccccc2oc1=O,i,i,i,i,i,nt,nt
CCc1cccc(NS(=O)(=O)c2c(C)n[nH]c2C)c1,i,i,i,i,9.8,i,i
Cn1[nH]c(=O)c2ccccc2c1=O,i,i,i,i,i,nt,nt
CCOC(=S)SCC(=O)N1CCc2ccccc2C1C1C(=O)CC(C)(C)CC1=O (stereo not drawn),i,i,i,i,i,nt,nt
COC(=O)c1sccc1NC(=O)CN(C)NS(=O)(=O)c1ccc(Cl)cc1,i,i,i,i,i,nt,nt
COc1ccc(C(=O)C2(C(=O)NCCO)CC(c3ccccn3)=NO2)cc1 (stereo not drawn),i,i,i,i,i,nt,nt
COc1ccc(NC(=O)C2(C)CCN2Cc2csc3ccccc23)cc1OC (stereo not drawn),i,i,i,i,i,nt,nt
CCCC1S/C(=N/N=C/c2cccs2)NC1=O (stereo not drawn),i,i,i,i,i,nt,nt
CCCCCCn1c(=O)n2n(c1=O)C[C@]1(OC(=O)NC3CCCC3)CN(S(=O)(=O)c3ccc(C)cc3)C[C@]1(O)C2,i,i,i,i,11.3,i,i
COc1ccc(CN2CCN(c3ncnc4scc(-c5ccc(F)cc5)c34)CC2)cc1,i,i,i,i,i,nt,nt
CN1C(=O)[C@@](O)(c2cn(C)c3ccccc23)c2cc(F)ccc21,i,i,12,i,i,i,i
Cc1ccccc1Nc1nc(N)[nH]c(=O)c1N=O,i,i,i,i,i,nt,nt
COC(=O)[C@]12C[C@H](CC(=O)NCCC(C)C)C(=O)N(CCC3=CCCCC3)C1=C[C@H](C(C)C)O[C@@H]2C1CC1,i,i,i,i,i,nt,nt
O=C(O)c1ccc([N+](=O)[O-])cc1,i,i,i,i,13,i,i
CCOc1ccc(NC(=O)CSCc2cnn(-c3ccccc3)c2-n2cccc2)cc1,i,i,i,i,10,i,i
O=C(c1ccc([N+](=O)[O-])cc1)N(Cc1ccccc1)Cc1ccccc1,i,i,i,i,10,i,i
O=C(NN=C(c1ccccc1)c1ccccn1)c1ccccc1,i,i,i,i,9.7,i,i
O=C(NCc1cccs1)C1CCCN(S(=O)(=O)c2ccccc2)C1 (stereo not drawn),i,i,i,i,i,nt,nt
